Sm TGR inh = blocks Schistosoma mansoni thioredoxin glutathione reductase; purified TGR, DTNB reduction, TNB absorbance 405 nm; Potency, µM (highest dose often 114 µM), for the others: top-dose activity change, negative = inhibition, usual class: inhibitors; hit rate 3% among 360,000; AID 485364; note: potency is the fitted concentration of half-maximal effect; % is set by controls: 0 for no effect and ±100 for the full control effect; nearly all actives have a fitted effect of over 60% in size
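First, TGR (20 nM dispensed) and NADPH were mixed with compound. Second, a 15 min room-temperature incubation followed. Third, further NADPH and then DTNB were added to start the reaction. Finally, TNB absorbance was monitored kinetically.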
SARS PLpro yeast = inhibitors of SARS-CoV papain-like protease in yeast; S. cerevisiae expressing SARS-CoV PLpro, growth rescue; Potency, µM (highest dose often 32.9 µM), without a hit: at the highest dose activity, positive = growth rescue, actives largely listed as activators; hit rate 0.19% among 330,000; calls by dose curve; note: potency is the fitted concentration of half-maximal effect; 0% is about no effect; nearly all actives have a fitted effect of over 55% in size
HCV inh = blocks hepatitis C virus; Huh7.5.1 HCVcc-Cre infection, luciferase reporter, 44 h; Potency, µM (series often up to 41.8 µM), for the others: at the top dose activity change, negative = inhibition, hits mostly inhibitors; hit rate 3.4% among 340,000; AID 651820; note: potency is the fitted concentration of half-maximal effect; % is set by controls: 0 for no effect and ±100 for the full control effect
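1,000 cells/well; 4 h culture; + compound; + HCVcc-Cre (~0.5 moi); 44 h; luciferase substrate, RT 15 min; read 15 sec.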
HCMV antiviral = human cytomegalovirus inhibition; hit rate 4.5% among 410,000; HFF cells, HCMV-luciferase reporter, 72 h; active compounds read low; activity change, negative = inhibition, % at 57.5 µM; in the data active = activity change below about -60%; inconclusive = no clear call, values can overlap the other calls; inactive = above about -39%; note: % is set by controls: 0 for no effect and ±100 for the full control effect
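Screen run at 2 compound doses on HFFs infected with reporter HCMV, MOI 1 PFU/cell. Luciferase activity from cell lysates at 72 h post infection gave inhibition relative to buffer-only and Salinomycin wells.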
Pf growth 96h = P. falciparum growth inhibition at 96 hour, primary screen for plastid delayed-death inhibitors; P. falciparum luciferase reporter growth, 96 h; Potency, µM (highest dose often 28.7 µM), inactives show at the top dose activity change, negative = inhibition, usual class: inhibitors; hit rate 6.9% among 320,000; note: potency is the fitted concentration of half-maximal effect; % is set by controls: 0 for no effect and ±100 for the full control effect
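Delayed-death screen, second-generation endpoint: infected erythrocytes, 2% hematocrit, 0.05% parasitemia final; 96 hours at 37 C, 5% CO2; luciferase detection reagent; luminescence decrease equals reduced growth.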
Pf growth 48h = P. falciparum growth inhibition at 48 hours (one generation); Potency, µM (series often up to 28.7 µM), for the others: at the highest dose activity change, negative = inhibition, usual class: inhibitors; P. falciparum luciferase growth in erythrocytes, 48 h; hit rate 5.9% among 310,000; note: potency is the fitted concentration of half-maximal effect; % is set by controls: 0 for no effect and ±100 for the full control effect
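Luciferase-expressing P. falciparum in infected erythrocytes (2% hematocrit, 0.1% parasitemia final) in RPMI 1640/0.5% Albumax were exposed to compound for 48 hours at 37 C, 5% CO2; growth read as luminescence.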
The depositor's hits bear a star; ? = inconclusive; . = not tested or not shown; [ ] = dose if it differs, or a comment. Rows were chosen to be rich in hits. Some 15% of all compounds tested hit in one or more screens of this group. Unless noted, calls come from the whole dose curve; as a rule, active = well fitted curve in the direction sought with a large enough effect; inconclusive = small, poorly fitted or top-dose-only effect, or another doubt; inactive = no such curve, though single readings can be large; an effect the other way counts as inactive or inconclusive.

SMILES	Sm TGR inh	SARS PLpro yeast	HCV inh	HCMV antiviral	Pf growth 96h	Pf growth 48h
COc1cc(CN2CCN(c3cccc(C)c3C)CC2)cc(Br)c1O	-27.4%	0.1%	?	-9.6	.	4.15µM*
COc1ccc(CN(C)C(=O)[C@H](Cc2ccccc2)NC(=O)c2ccco2)c(OC)c1	-5.0%	2.1%	2.3%	-1.2	?	?
C[C@H]1CN([C@@H](C)CO)C(=O)c2cccc(NC(=O)C3CC3)c2O[C@H]1CN(C)S(=O)(=O)c1ccccc1	.	-3.3%	5.6%	-16.3	.	.
[O-]c1ccccc1-[n+]1c(-c2ccccc2)cc(-c2ccccc2)cc1-c1ccccc1	4.9%	-25.8%	6.31µM*	-97.0*	0.329µM*	1.31µM*
CCn1nc(C)cc1C(=O)N1CCCC(N2CCN(c3cccc(Cl)c3)CC2)C1 (centres undefined)	1.9%	-1.1%	.	-37.0	?	?
CN1CCN(c2ncnc3c2ncn3[C@H]2CN(Cc3ccc(-c4ccccc4)cc3)C[C@@H](CO)O2)CC1	.	.	.	-16.3	.	.
Oc1cccc2cccnc12	-24.4%	-39.0%	.	.	?	?
COC(=O)C1=C(c2ccc(OC(F)(F)F)cc2)C[C@@H]2CC[C@H]1N2C(=O)NCCOc1ccccc1Cl	-17.2%	2.3%	?	-8.1	?	10.4µM*
CC(C)c1ccc(C2c3c(-c4ccccc4O)n[nH]c3C(=O)N2CCc2ccccc2)cc1 (centres undefined)	10.9%	.	.	-100.2*	.	.
Cc1ccc(C2c3c(oc4cc(C)c(C)cc4c3=O)C(=O)N2CCCN2CCOCC2)cc1 (centres undefined)	?	-4.4%	-3.6%	4.3	?	5.22µM*
OCc1cn(-c2ccccc2)nc1-c1ccco1	-13.9%	-5.5%	-10.8%	-3.6	77.4%	.
CCc1nc2ccc(C(=O)NCCCN3CCCC3=O)cn2c1N(CC)C(=O)NCCc1ccccc1	.	.	.	3.0	.	.
COc1cc(OC)cc(C(=O)NCCSC2CCCCC2)c1	3.3%	-0.6%	3.16µM*	10.1	50.4%	0.0%
CCCn1nc(C(=O)NNC(=O)CCCOc2ccc(OC)cc2)c2ccccc2c1=O	-3.0%	-1.8%	-26.9%	-1.0	?	?
Cc1ccc(S(=O)(=O)c2c(C)nn(-c3ccccc3)c2OC(=O)c2ccco2)cc1	35.5µM*	-13.9%	19.3%	?	1.6%	-7.9%
Cc1cccc(C2=N/C(=C\c3cccnc3)C(=O)O2)c1	-16.2%	-2.0%	3.3%	-11.5	22.2%	9.0%
CC(N)Cc1ccccc1Sc1ccc(O)cc1 (centres undefined)	0.9%	3.6%	.	.	?	?
Cn1c(N)c(C(=O)COC(=O)c2ncc(Cl)c(Cl)c2Cl)c(=O)n(C)c1=O	0.6%	12.9%	-18.5%	-20.3	19.8%	-17.4%
COc1cc(OC)cc(C(=O)NCc2ccc3c(c2)cc(C)n3C)c1	-3.7%	-0.8%	-21.7%	17.6	9.28µM*	-17.1%
Cc1ccc(C2/C=C\CC(NC(=O)OCC3c4ccccc4-c4ccccc43)CC(=O)N2Cc2ccccc2)cc1 (centres undefined)	.	5.2%	17.8µM*	-18.2	.	.
Cc1cc(C(=O)CSc2nnc(Nc3ccccc3F)s2)c(C)n1CC1CCCO1 (centres undefined)	-0.2%[11.4 µM]	1.0%	6.31µM*	-11.2	-0.1%	.
CCOC(=O)[C@]12Cc3ccccc3[C@H]1N(C(C)C)C(=O)c1ccccc12	.	.	.	-105.3*	.	.
O=C1/C(=C\c2cccnc2)N2CCC1CC2	2.2%	0.5%	7.1%	-6.6	9.28µM*	?
N#Cc1ccc(COC(=O)CC(NC(N)=O)c2ccc(Cl)cc2)cc1 (centres undefined)	4.6%	-0.8%	9.8%	34.6	28.3%	10.5%
C=CCCC(=O)Nc1nc(C)c(-c2csc(Nc3cccc(OC)c3)n2)s1	-6.7%	-1.1%	6.31µM*	11.4	11.7µM*	2.62µM*
SMILES	Sm TGR inh	SARS PLpro yeast	HCV inh	HCMV antiviral	Pf growth 96h	Pf growth 48h
COc1ccc(CCNC(=O)c2nc(-c3ccc(Cl)cc3)n3c2CCCCC3)c(OC)c1	5.4%	.	.	-14.6	.	.
CCOC(=O)C(NCc1ccccc1)(NC(=O)c1ccccc1)C(F)(F)F (centres undefined)	0.0%	4.4%	7.0%	-6.2	-32.9%	.
CCc1ccccc1NC(=O)CN(c1cc(C(F)(F)F)ccc1Cl)S(=O)(=O)c1ccccc1	-6.1%	.	.	-9.5	.	.
Cc1cc(C(=O)OCC(=O)N(CC(C)C)c2c(N)n(Cc3ccccc3)c(=O)[nH]c2=O)c(C)o1	-1.2%	-2.6%	18.9%	18.1	-27.4%	?
O=c1c2ccccc2nc(/C=C/c2ccccc2)n1-c1ccccc1F	18.4%	.	.	5.3	.	.
CC(Cc1ccccc1Sc1ccccc1)N(C)C (centres undefined)	4.3%	1.0%	9.8%	-62.6*	?	?
CN(C)c1ccc(CNC(=O)c2sc3ncccc3c2-n2cccc2)cc1	0.7%	.	.	7.6	.	.
COc1ccc(-c2nnc(SCC(=O)Nc3ccc4c(c3)OCCO4)n2N)cc1OC	-32.7%	-1.7%	-12.0%	49.3	?	3.3%
O=C(Nc1nnc(-c2ccncc2)o1)c1ccc2ccccc2c1	-6.2%	.	9.7%	-94.5*	?	26.8%
O=C(NC(=S)N1CCCc2ccccc21)c1ccccc1	?	-2.6%	?	288.8	?	3.3%
CN(CCCNC(=O)CSc1cc(=O)n(C)c2cc(Cl)ccc12)Cc1ccccc1	-14.5%	1.8%	?	56.4	21.2%	-5.6%
CC1=C(C(=O)OCc2ccccc2)C(c2ccccc2-c2ccccc2)NC(=O)N1CCCCCC(=O)O (centres undefined)	-14.0%	-14.5%	5.7%[8.37 µM]	-14.9	11.7µM*	?
Cc1ccc(C2c3c(-c4ccccc4O)n[nH]c3C(=O)N2CCc2ccccc2)cc1 (centres undefined)	3.1%	.	.	-93.9*	.	.
Cn1c(-c2ccsc2)c(-c2cccs2)c2cc(Br)ccc21	-6.9%	1.3%	?	-4.3	?	-1.5%
COc1cccc(-c2nnc(NC(=O)c3ccc4ncsc4c3)o2)c1	1.5%	?	?	4.2	13.1µM*	?
O=C(Cc1ccsc1)NNC(=O)c1ccccc1O	1.4%	6.9%	?	-61.4*	33.1%	10.9%
O=C(Nc1nccs1)c1ccc(N2C(=O)C3CCCCC3C2=O)cc1 (centres undefined)	.	0.8%	-8.2%	13.1	?	25.5%
O=C(NC1CCCCC1)N1CC(=O)N2[C@H](CO)[C@@H](c3ccc(Br)cc3)[C@@H]2C1	.	.	.	-18.4	.	.
O=C1NC[C@@H](CCCCN2CCN(CCC3CCCCC3)C(=O)C2=O)N(CCC2CCCCC2)C1=O	.	.	.	-10.7	.	.
O=C(c1ccccc1)c1ccc(C(=O)N2CCOCC2)cc1	0.0%	1.1%	-6.0%	-32.9	17.3%	21.1%
O=C(CC[C@H]1O[C@@H](n2cnc3c(NC(=O)c4ccccc4)ncnc32)[C@H](O)[C@@H]1O)NCCc1cc2ccccc2[nH]1	.	.	.	7.3	.	.
O=C(CCSCCC(=O)NCc1ccco1)NCc1ccco1	?	2.1%	11.1%	-10.0	.	5.2%
c1ccc(-n2cnc3cc(NCc4ccco4)ccc32)cc1	-8.7%	-1.7%	?	-86.3*	11.4%	20.4%
CCCC1=Nc2cc(C(=O)NCCCOCC)ccc2Sc2ccccc21	2.2%	-3.8%	?	-81.7*	13.1µM*	?
Cc1cc(N2CCCCC2)ccc1C=C1C(=O)N(C)C(=S)N(C)C1=O	7.08µM*	-7.9%	?	16.4	37.2%	8.1%

Source: PubChem BioAssay (National Center for Advancing Translational Sciences (NCATS))
